Measured values published in PubChem BioAssay AID623997 (National Center for Advancing Translational Sciences (NCATS), 2012).
Inconclusive results are not listed. Values without a mark were called inactive. Active and inactive are the calls of the source. The rule behind the calls is not given here.

Experiment: qHTS Assay for Inhibitors of Influenza NS1 Protein Function: Mammalian Cell Viability
Conditions: NS1 counter-screen; at 100 µM (top of the series)
Excerpt: Influenza is a world-wide public health problem and emerging forms of the virus have the potential to cause a pandemic of equal or greater magnitude to the outbreaks recorded in 1918, 1957 or 1968. Vaccine development is proceeding and there also exist two classes of anti-influenza compounds. However these therapeutic modalities are neither fully effective nor widely enough available to fulfill global needs. In addition their potential usefulness against newly emergent strains is not known. Efforts are needed to develop novel agents against influenza virus, including broad-spectrum agents. Identification of small molecules that inhibit NS1 function either directly or by interfering with specific cellular pathways may be a key to increasing our defense against the virus.
We have miniaturized and optimized a cell based assay in which NS1 from influenza A is expressed in the budding yeast S. cerevisiae. NS1 is a multi-functional protein that counters the host innate immune response and facilitates viral versus cellular gene expression. Expression of NS1 causes a pronounced slow growth phenotype in yeast due to its intrinsic molecular activities. Small molecules that suppress the slow growth phenotype can be identified by a straightforward growth recovery assay using optical density (OD) as the measurement. The same yeast strain not expressing NS1 was used as positive control in the yeast growth recovery assay.
Hits resulting from this primary screen and other follow-up screens, were tested in four concentrations for this mammalian cell viability assay, using MDCK cells.
NIH Chemical Genomics Center [NCGC]
NIH Molecular Libraries Probe Centers Network [MLPCN]
Assay Submitter (PI): Daniel Engel, University of Virgina
Opaque-walled 96-well plates were seeded with […] MDCK cells per well in 100 uL medium and incubated overnight at 37 deg C. The compound was added to triplicate wells for each concentration tested and incubated for 48 h at 37 deg C. The plate was equilibrated for 30 min at room temperature and 100 uL CellTiter Glo reagent (Promega) added according to the manufacturer's protocol. The plate was shaken for 2 min and then incubated for 10 min at room temperature. Luminescence was recorded in an LMAX 384 reader (Molecular Devices) with integration time of 1 s.

SMILES | viability
COc1cccc(-c2ccnc3c2c(C)nn3-c2ccc(F)cc2)c1 | 4.7% (active)
COc1cc(-c2c(C#N)c(N)nc3c2c(C)nn3-c2ccc(C)c(C)c2)cc(OC)c1OC | 90.8%
COc1ccc(-c2c(C#N)c(N)nc3c2c(C)nn3-c2ccc(F)cc2)cc1OC | 101%
COc1cc(-c2c(C#N)c(N)nc3c2c(C)nn3-c2ccc(Cl)cc2)cc(OC)c1OC | 92.1%
Cc1nn(-c2ccccc2)c2nc(N)c(C#N)c(-c3ccc(O)c(O)c3)c12 | 105%
COc1ccc(-c2c3c(C)nn(-c4ccccc4)c3nc3[nH]c(=O)[nH]c(=O)c23)cc1OC | 83.5%
Cc1nn(-c2ccc(F)cc2)c2nc(N)c(C#N)c(-c3ccc(O)c(O)c3)c12 | 86%
COc1cc(-c2c3c(C)nn(-c4ccccc4)c3nc3[nH]c(=O)[nH]c(=O)c23)ccc1O | 101%
COc1cc(-c2ccnc3c2c(C)nn3-c2ccc(F)cc2)ccc1O | 65%
COc1cc(-c2c3c(C)nn(-c4ccccc4)c3nc3[nH]c(=O)[nH]c(=O)c23)cc(OC)c1O | 98.6%
COc1ccc(-c2ccnc3c2c(C)nn3-c2ccc(F)cc2)cc1 | 114%
COc1ccc(-c2ccnc3c2c(C)nn3-c2ccc(F)cc2)cc1OC | 93.4%
COc1ccc(-c2c(C#N)c(N)nc3c2c(C)nn3-c2ccc(Cl)cc2)cc1OC | 103%
COc1cc(-c2c(C#N)c(N)nc3c2c(C)nn3-c2ccc(C)cc2)ccc1O | 94%
COc1ccc(-c2c(C#N)c(N)nc3c2c(C)nn3-c2ccccc2)cc1OC | 101%
COc1cc(-c2c(C#N)c(N)nc3c2c(C)nn3-c2ccc(C)c(C)c2)ccc1O | 99.3%
Cc1ccc(-n2nc(C)c3c(-c4ccc(O)c(O)c4)c(C#N)c(N)nc32)cc1 | 94.7%

SMILES | viability
COc1cc(-c2c(C#N)c(=O)[nH]c3c2c(C)nn3-c2ccccc2)cc(OC)c1OC | 97.8%
COc1ccc(-n2nc(C)c3c(-c4ccc(O)c(OC)c4)ccnc32)cc1 | 108%
CCOC(=O)c1cnc2c(c(C)nn2-c2ccc(F)cc2)c1-c1ccc(O)c(OC)c1 | 54.9%
COc1cc(-c2c(C#N)c(N)nc3c2c(C)nn3-c2ccc(C)cc2)cc(OC)c1OC | 99.9%
COc1cc(-c2ccnc3c2c(C)nn3-c2ccc(C(F)(F)F)cc2)ccc1O | 118%
COc1ccc(-c2c3c(C)nn(-c4ccccc4)c3nc3[nH]c(=O)[nH]c(=O)c23)cc1O | 102%
COc1cc(-c2c(C#N)c(N)nc3c2c(C)nn3-c2ccccc2)ccc1O | 101%
COc1cc(-c2c(C#N)c(=O)[nH]c3c2c(C)nn3-c2ccccc2)ccc1O | 85.2%
COc1cc(-c2c(C#N)c(N)nc3c2c(C)nn3-c2ccc(F)cc2)ccc1O | 88%
COc1cc(-c2ccnc3c2c(C)nn3-c2cccc(C(F)(F)F)c2)ccc1O | 114%
COc1cc(-c2c(C#N)c(N)nc3c2c(C)nn3-c2ccc(F)cc2)cc(OC)c1OC | 90.7%
COc1ccc(-c2c(C#N)c(N)nc3c2c(C)nn3-c2ccc(C)cc2)cc1OC | 103%
Cc1nn(-c2ccccc2)c2nc3[nH]c(=O)[nH]c(=O)c3c(-c3ccc4c(c3)OCO4)c12 | 72.3%
Cc1nn(-c2ccc(Cl)cc2)c2nc(N)c(C#N)c(-c3ccc(O)c(O)c3)c12 | 68.5%
COc1cc(-c2ccnc3c2c(C)nn3-c2cccc(F)c2)ccc1O | 122%
COc1cccc(-n2nc(C)c3c(-c4ccc(O)c(OC)c4)ccnc32)c1 | 124%
